# Data published in the supplement of paper PMC10849652.
# Targets with a hit are over-represented here; the source holds about 7,900 in all. About 0.6% of all pairs of compound and target were hits. Unmarked numbers belong to inactive results.
# What was measured:
# Assay in all cases: log2 fold change, soluble protein after heating vs DMSO (PISA); higher = thermal stabilisation; K562 cells, 10 uM, 30 min; active = over 0.2 and 3.5 SD of the protein, either way, in both replicates (recomputed)
# bafetinib = compound: Cc1ccc(NC(=O)c2ccc(CN3CC[C@H](N(C)C)C3)c(C(F)(F)F)c2)cc1Nc1nccc(-c2cncnc2)n1 [bafetinib]
# Procedure, shortened: (§1)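 Soluble protein was defined as the supernatant after 21,000xg for 90 min. It came from K562 cells at 2×10^6 cells/mL given 10 μM compound for 30 min, heated in aliquots for 3 min across 48°C-58°C, pooled, and extracted in PBS with 0.5% NP-40 at 4°C, and was quantified by TMTpro 16plex LC-MS/MS with equalised channel sums. Thermal stability against control samples, from duplicates, is reported as log2 fold change.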
# [1] = compound: Cc1cccc(CC(=O)N2CCc3c2ccc(-c2cn(C)c4ncnc(N)c24)c3F)n1
# Procedure, shortened: as §1
# nilotinib = compound: Cc1cn(-c2cc(NC(=O)c3ccc(C)c(Nc4nccc(-c5cccnc5)n4)c3)cc(C(F)(F)F)c2)cn1 [nilotinib]
# Procedure, shortened: as §1
# [2] = compound: Cc1nc(Nc2n[nH]c3c2CN(C(=O)N[C@H](CN(C)C)c2ccccc2)C3(C)C)c2sccc2n1
# Procedure, shortened: as §1
# dasatinib = compound: Cc1nc(Nc2ncc(C(=O)Nc3c(C)cccc3Cl)s2)cc(N2CCN(CCO)CC2)n1 [dasatinib]
# Procedure, shortened: as §1
# [3] = compound: Cc1ncc(-c2ccnc(Nc3ccc(S(C)(=O)=O)cc3)n2)n1C(C)C
# Procedure, shortened: as §1
# [4] = compound: Cn1cc(-c2ccc3c(c2)CCN3C(=O)Cc2cccc(C(F)(F)F)c2)c2c(N)ncnc21
# Procedure, shortened: as §1
# [5] = compound: Cn1cc(-c2ccc3nnc(C(F)(F)c4ccc5ncccc5c4)n3n2)cn1
# Procedure, shortened: as §1
# tipifarnib = compound: Cn1cncc1[C@@](N)(c1ccc(Cl)cc1)c1ccc2c(c1)c(-c1cccc(Cl)c1)cc(=O)n2C [tipifarnib]
# Procedure, shortened: as §1
# mubritinib = compound: FC(F)(F)c1ccc(/C=C/c2nc(COc3ccc(CCCCn4ccnn4)cc3)co2)cc1 [mubritinib]
# Procedure, shortened: as §1
# [6] = compound: NC(=O)Nc1cc(-c2cccc(F)c2)sc1C(=O)N[C@H]1CCCNC1
# Procedure, shortened: as §1
# [7] = compound: NC(=O)c1cnc(N[C@@H]2CCCC[C@@H]2N)nc1Nc1cccc(-n2nccn2)c1
# Procedure, shortened: as §1
# [8] = compound: NC1(c2ccc(-c3nc4ccn5c(=O)[nH]nc5c4cc3-c3ccccc3)cc2)CCC1
# Procedure, shortened: as §1
# [9] = compound: NCC(=O)Nc1ccc(-n2nc(C(F)(F)F)cc2-c2ccc3c(ccc4ccccc43)c2)cc1
# Procedure, shortened: as §1
# entinostat = compound: Nc1ccccc1NC(=O)c1ccc(CNC(=O)OCc2cccnc2)cc1 [entinostat]
# Procedure, shortened: as §1
# vorinostat = compound: O=C(CCCCCCC(=O)Nc1ccccc1)NO [vorinostat]
# Procedure, shortened: as §1
# citarinostat = compound: O=C(CCCCCCNC(=O)c1cnc(N(c2ccccc2)c2ccccc2Cl)nc1)NO [citarinostat]
# Procedure, shortened: as §1
# silmitasertib = compound: O=C(O)c1ccc2c(c1)nc(Nc1cccc(Cl)c1)c1ccncc12 [silmitasertib]
# Procedure, shortened: as §1
# [10] = compound: O=C1NC(=O)C(c2cnc3ccccn23)=C1c1cn2c3c(cc(F)cc13)CN(C(=O)N1CCCCC1)CC2
# Procedure, shortened: as §1
# [11] = compound: c1cc(OCCN2CCCCC2)cc(-c2n[nH]c3ccc(-c4nnc[nH]4)cc23)c1
# Procedure, shortened: as §1
# Sequence of UniProt Q8NDZ6 (Q8NDZ6 whole entry, looked up): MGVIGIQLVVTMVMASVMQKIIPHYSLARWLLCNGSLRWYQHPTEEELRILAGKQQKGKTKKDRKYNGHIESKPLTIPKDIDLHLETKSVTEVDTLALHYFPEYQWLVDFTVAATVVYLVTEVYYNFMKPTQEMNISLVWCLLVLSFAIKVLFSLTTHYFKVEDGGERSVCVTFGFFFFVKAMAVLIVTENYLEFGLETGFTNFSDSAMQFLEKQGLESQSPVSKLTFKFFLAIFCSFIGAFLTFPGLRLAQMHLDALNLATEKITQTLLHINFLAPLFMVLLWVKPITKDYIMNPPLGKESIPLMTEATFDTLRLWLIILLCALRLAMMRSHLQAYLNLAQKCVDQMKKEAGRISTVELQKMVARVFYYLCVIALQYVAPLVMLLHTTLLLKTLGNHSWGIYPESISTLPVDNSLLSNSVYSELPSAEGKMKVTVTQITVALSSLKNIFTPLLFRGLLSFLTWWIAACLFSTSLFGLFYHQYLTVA
# Sequence of UniProt Q15388 (Q15388 whole entry, looked up): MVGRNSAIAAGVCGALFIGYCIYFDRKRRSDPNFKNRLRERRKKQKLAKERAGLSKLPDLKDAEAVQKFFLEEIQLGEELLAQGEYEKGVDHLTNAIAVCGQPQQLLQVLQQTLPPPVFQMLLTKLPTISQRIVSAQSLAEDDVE
# Sequence of UniProt Q9Y4E8 (Q9Y4E8 whole entry, looked up): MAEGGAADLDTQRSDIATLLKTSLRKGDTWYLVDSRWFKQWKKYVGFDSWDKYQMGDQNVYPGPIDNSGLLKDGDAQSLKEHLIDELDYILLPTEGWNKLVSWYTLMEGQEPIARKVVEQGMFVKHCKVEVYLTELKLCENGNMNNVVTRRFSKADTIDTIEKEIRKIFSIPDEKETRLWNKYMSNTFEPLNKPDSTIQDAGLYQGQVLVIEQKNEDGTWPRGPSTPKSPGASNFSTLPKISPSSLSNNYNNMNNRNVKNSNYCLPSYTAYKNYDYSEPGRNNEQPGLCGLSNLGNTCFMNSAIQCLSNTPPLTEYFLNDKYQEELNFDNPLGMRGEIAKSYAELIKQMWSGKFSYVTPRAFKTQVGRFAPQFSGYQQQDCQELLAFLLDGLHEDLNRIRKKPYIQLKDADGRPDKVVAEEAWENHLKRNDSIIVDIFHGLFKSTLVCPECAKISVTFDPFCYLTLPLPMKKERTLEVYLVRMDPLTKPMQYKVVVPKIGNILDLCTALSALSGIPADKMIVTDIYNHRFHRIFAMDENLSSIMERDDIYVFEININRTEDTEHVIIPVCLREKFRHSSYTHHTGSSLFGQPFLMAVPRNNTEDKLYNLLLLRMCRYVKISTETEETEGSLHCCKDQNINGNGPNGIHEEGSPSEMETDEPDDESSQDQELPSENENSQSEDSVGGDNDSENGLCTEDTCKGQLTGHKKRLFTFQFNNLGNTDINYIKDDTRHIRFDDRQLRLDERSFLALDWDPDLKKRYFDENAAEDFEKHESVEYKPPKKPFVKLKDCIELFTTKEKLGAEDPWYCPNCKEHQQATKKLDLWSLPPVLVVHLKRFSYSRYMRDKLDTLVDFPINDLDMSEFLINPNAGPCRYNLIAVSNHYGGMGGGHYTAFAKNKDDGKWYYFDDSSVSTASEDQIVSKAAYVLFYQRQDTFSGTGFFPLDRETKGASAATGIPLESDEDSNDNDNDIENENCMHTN
# Sequence of UniProt Q9Y385 (Q9Y385 whole entry, looked up): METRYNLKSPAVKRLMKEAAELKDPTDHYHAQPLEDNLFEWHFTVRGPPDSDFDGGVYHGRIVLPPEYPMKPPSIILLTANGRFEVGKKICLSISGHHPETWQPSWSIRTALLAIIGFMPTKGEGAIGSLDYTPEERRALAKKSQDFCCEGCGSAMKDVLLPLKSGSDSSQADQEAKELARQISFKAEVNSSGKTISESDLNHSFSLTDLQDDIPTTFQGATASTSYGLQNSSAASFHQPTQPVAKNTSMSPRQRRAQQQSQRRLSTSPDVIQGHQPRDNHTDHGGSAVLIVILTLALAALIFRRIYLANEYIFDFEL
# Sequence of UniProt Q9UDW1 (Q9UDW1 whole entry, looked up): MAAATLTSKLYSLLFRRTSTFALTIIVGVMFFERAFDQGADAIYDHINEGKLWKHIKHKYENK
# Sequence of UniProt Q9P253 (Q9P253 whole entry, looked up): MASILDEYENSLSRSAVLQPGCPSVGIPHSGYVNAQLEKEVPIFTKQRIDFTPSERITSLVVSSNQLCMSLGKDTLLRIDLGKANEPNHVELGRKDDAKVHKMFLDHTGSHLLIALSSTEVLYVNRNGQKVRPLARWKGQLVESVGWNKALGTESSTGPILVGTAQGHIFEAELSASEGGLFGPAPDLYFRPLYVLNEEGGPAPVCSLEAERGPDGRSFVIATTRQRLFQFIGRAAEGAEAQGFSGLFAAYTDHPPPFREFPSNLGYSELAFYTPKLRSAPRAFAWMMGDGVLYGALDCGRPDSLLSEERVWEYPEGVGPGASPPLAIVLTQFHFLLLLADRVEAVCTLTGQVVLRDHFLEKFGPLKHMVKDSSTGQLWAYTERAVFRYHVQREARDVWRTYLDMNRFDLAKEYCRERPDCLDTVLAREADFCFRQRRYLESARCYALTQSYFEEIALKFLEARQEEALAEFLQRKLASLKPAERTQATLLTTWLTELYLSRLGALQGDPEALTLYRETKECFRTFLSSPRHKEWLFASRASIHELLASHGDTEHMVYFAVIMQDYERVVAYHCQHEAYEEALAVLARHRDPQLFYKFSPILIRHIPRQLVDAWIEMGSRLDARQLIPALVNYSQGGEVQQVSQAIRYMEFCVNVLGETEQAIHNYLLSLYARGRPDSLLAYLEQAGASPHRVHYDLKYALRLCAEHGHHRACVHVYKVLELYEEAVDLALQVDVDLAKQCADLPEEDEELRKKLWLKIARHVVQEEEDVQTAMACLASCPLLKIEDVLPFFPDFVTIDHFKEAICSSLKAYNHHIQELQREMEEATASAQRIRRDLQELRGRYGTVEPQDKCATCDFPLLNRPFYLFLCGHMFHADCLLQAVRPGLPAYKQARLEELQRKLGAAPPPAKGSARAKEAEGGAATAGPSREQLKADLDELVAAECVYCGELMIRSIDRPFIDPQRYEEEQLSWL
# Sequence of UniProt O94967 (O94967 whole entry, looked up): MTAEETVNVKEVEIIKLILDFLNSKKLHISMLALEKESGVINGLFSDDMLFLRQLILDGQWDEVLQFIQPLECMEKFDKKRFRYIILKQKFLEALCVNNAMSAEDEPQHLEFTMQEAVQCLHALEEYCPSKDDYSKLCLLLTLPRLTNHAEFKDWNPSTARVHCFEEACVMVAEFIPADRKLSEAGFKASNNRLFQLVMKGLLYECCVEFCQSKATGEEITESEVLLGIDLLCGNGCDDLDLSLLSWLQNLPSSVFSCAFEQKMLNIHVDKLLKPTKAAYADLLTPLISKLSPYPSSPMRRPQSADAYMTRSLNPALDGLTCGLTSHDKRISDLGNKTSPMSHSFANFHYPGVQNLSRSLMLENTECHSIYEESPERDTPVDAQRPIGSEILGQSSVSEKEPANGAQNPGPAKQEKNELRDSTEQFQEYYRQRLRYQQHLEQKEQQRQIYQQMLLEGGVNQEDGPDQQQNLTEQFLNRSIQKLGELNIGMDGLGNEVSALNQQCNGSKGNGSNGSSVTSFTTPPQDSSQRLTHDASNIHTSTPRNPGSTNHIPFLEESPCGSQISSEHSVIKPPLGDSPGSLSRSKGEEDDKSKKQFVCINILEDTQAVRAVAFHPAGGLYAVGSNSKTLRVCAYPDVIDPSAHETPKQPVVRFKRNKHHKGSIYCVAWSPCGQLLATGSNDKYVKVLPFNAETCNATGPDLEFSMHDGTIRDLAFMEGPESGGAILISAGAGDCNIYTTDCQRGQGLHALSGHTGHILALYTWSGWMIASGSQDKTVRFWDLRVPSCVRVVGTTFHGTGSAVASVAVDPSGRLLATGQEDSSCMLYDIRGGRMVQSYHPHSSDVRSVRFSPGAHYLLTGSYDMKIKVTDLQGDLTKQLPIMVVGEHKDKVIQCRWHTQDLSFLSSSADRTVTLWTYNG
# Sequence of UniProt Q13263 (Q13263 whole entry, looked up): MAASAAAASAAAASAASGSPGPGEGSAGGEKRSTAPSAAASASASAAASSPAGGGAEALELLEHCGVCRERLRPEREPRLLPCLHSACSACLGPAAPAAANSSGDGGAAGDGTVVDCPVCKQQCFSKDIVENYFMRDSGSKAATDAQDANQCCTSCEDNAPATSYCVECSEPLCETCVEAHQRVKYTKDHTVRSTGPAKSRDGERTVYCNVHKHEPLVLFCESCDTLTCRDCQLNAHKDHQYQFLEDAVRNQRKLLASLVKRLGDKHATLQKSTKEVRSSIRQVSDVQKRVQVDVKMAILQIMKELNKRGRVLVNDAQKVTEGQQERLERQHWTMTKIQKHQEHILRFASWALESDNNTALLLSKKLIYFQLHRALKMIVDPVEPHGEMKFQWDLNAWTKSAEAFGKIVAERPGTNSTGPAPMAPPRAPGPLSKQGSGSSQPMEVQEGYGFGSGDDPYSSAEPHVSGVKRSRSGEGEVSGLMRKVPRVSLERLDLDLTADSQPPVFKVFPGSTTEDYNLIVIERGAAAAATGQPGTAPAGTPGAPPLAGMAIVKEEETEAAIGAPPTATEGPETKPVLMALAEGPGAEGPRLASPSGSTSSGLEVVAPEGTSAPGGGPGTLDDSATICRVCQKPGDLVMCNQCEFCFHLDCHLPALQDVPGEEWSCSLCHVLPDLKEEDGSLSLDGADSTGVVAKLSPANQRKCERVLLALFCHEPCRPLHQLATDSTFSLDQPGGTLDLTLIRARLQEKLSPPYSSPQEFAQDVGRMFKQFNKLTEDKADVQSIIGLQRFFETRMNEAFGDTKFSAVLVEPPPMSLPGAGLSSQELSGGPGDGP
# Sequence of UniProt P02585 (P02585 whole entry, looked up): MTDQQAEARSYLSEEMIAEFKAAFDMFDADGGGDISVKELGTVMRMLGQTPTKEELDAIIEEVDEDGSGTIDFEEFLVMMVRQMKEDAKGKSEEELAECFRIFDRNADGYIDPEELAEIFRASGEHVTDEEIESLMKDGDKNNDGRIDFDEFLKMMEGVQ
Target,log2 fold change (bafetinib),log2 fold change [1],log2 fold change (nilotinib),log2 fold change [2],log2 fold change (dasatinib),log2 fold change [3],log2 fold change [4],log2 fold change [5],log2 fold change (tipifarnib),log2 fold change (mubritinib),log2 fold change [6],log2 fold change [7],log2 fold change [8],log2 fold change [9],log2 fold change (entinostat),log2 fold change (vorinostat),log2 fold change (citarinostat),log2 fold change (silmitasertib),log2 fold change [10],log2 fold change [11]
TOMM20 (UniProt Q15388),-0.194,-0.035,-0.002,-0.031,0.039,0.01,0.003,0.006,-0.095,0.017,0.008,-0.034,-0.023,-0.131,0.01,0.031,-0.088,-0.006,-0.088,-0.01
TRAPPC6B (UniProt Q86SZ2),-0.005,-0.024,-0.008,-0.027,-0.042,0.021,0.024,0.04,-0.028,0.045,0.025,0.016,-0.025,0.007,0.066,0.013,0.046,0.001,0.143,-0.058
VPS39 (UniProt Q96JC1),-0.032,0.069,-0.019,-0.068,-0.15,-0.017,0.033,0.003,-0.058,0.027,0.026,-0.119,-0.195,-0.039,0.05,0.101,0.01,-0.004,0.055,-0.042
TNNC2 (UniProt P02585),-0.057,-0.058,0.057,0.024,0.022,-0.015,0.049,0.032,0.015,0.001,-0.003,0.006,-0.028,0.028,-0.025,-0.101,0.048,-0.026,-0.033,-0.003
TMEM161B (UniProt Q8NDZ6),-0.01,0.073,-0.148,-0.018,-0.273 (active),-0.046,-0.08,0.103,-0.043,0.036,-0.056,0.029,-0.017,-0.073,0.041,0.097,0.036,-0.011,0.003,-0.03
WDR37 isoform 2 (UniProt Q9Y2I8),0.039,-0.093,-0.073,0.039,0.005,-0.05,-0.024,0.017,0.083,-0.021,-0.041,-0.01,-0.052,-0.08,-0.004,-0.068,-0.012,-0.059,0.032,-0.162
VPS18 (UniProt Q9P253),-0.097,0.059,-0.052,-0.069,-0.194,-0.022,0.086,0.089,-0.047,0.088,0.019,-0.13,-0.216,0.079,0.08,0.089,0.009,0.005,0.023,0.005
UBAP1 isoform 4 (UniProt Q9NZ09),-0.026,-0.022,-0.082,-0.15,-0.086,0.009,0.015,-0.015,-0.131,0.084,-0.035,-0.005,-0.052,0.002,-0.027,-0.019,0.193,0.064,-0.032,-0.049
UBE2J1 (UniProt Q9Y385),0.108,0.023,-0.076,-0.09,-0.028,-0.189,-0.053,0.003,-0.056,0.132,0.031,-0.038,0.07,0.017,-0.077,-0.019,0.041,0.042,-0.375 (active),-0.09
UBE4A isoform 2 (UniProt Q14139),0.01,0.065,-0.111,-0.162,-0.196,0.015,-0.183,-0.023,-0.092,0.021,-0.017,0.01,-0.136,0.001,0.146,0.133,0.059,0.117,0.026,-0.014
WDR47 (UniProt O94967),0.042,0.004,0.02,-0.046,-0.036,0.067,0.002,0.033,0.039,-0.147,0.072,-0.023,-0.224 (active),-0.065,0.002,-0.014,0.014,0.089,0.004,0.282
TMEM87B (UniProt Q96K49),-0.138,0.015,0.037,-0.072,0.002,0.05,-0.077,-0.08,0.069,0.006,-0.098,-0.062,-0.266,-0.1,0.135,0.057,0.021,0.096,-0.032,-0.117
USP15 (UniProt Q9Y4E8),-0.01,0.047,-0.064,-0.082,-0.099,0.005,0.021,0.044,-0.081,0.023,-0.017,-0.078,-0.185,-0.066,0.052,0.044,0.064,0.035,-0.016,-0.022
TRIM28 (UniProt Q13263),0.005,0.011,-0.013,-0.035,-0.014,0.013,-0.02,0.004,-0.035,0.009,-0.006,-0.008,-0.038,-0.007,0.038,0.032,0.036,0.036,-0.048,-0.009
UQCR10 (UniProt Q9UDW1),-0.047,-0.011,-0.003,0.02,-0.009,-0.059,0.072,0.084,0.007,-0.024,-0.053,-0.043,0.076,0.02,-0.003,0.187,0.045,-0.003,-0.067,-0.026
WASHC5 (UniProt Q12768),-0.052,0.044,-0.046,-0.001,-0.112,-0.004,0.005,0.086,-0.001,0.027,0,-0.011,-0.232 (active),-0.047,0.04,0.022,0.074,0.045,0.038,-0.012
